Measured values: the supplement of paper PMC9262897, “Low-cost anti-mycobacterial drug discovery using engineered E. coli” (Nature Communications, 2022)
Counter-ions that a name gives are not always drawn. ± gives the standard deviation of the averaged measurements.

Columns and labels:
Assay in all cases: growth (OD600 after 10 h); higher = more growth (less inhibition)
[1] = system: E. coli TESEC Alr+ wild-type control; details: compound 0.1 mM; raw OD600 reference: median of DMSO wells 0.241, cell-free background 0.041
Experimental: (§1)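 TESEC Mtb Alr E. coli, or the Alr+ wild-type control, in 384-well plates with Prestwick library compounds at 0.1 mM and 1% DMSO, across arabinose induction levels of 1E3 to 1E7 nM. Growth is read as OD600 after 10 h at 37 °C in triplicate biological replicates.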

[2] = system: E. coli TESEC Mtb Alr; details: compound 0.1 mM
Experimental: as §1

[3] = system: E. coli TESEC Mtb Asd; details: compound 0.1 mM
Experimental: (§2)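 TESEC E. coli strains in which the native enzyme is deleted and replaced by arabinose-inducible Mtb Asd, DapB, CysH or TrpD, each grown in its selective medium. Strains were screened against the Prestwick library at 0.1 mM and 1% DMSO in 384-well format at low and high arabinose induction. Growth is read as OD600 after 10 h in triplicate.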

[4] = system: E. coli TESEC Mtb DapB; details: compound 0.1 mM
Experimental: as §2

[5] = system: E. coli TESEC Alr+ wild-type control; details: compound 0.1 mM; raw OD600 reference: median of DMSO wells 0.49, cell-free background 0.052
Experimental: (§3)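 TESEC Mtb Alr E. coli (ΔaraC ΔtolC ΔentC Δalr ΔdadX, arabinose-inducible Mtb Alr) or the Alr+ wild-type control strain, grown in defined M9-fructose medium without D-alanine in 96-well plates with Prestwick library compounds at 0.1 mM and 1% DMSO. Low Alr induction is 0.1 µM arabinose and high induction is 10 mM arabinose.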

[6] = system: E. coli TESEC Mtb Alr; details: compound 0.1 mM; remark: listed apart in the source
Experimental: as §3

[7] = arabinose 1000 nM, raw OD600 reference: median of DMSO wells 0.294, cell-free background 0.041
[8] = arabinose 10000 nM, raw OD600 reference: median of DMSO wells 0.264, cell-free background 0.041
[9] = arabinose 100000 nM, raw OD600 reference: median of DMSO wells 0.201, cell-free background 0.041
[10] = arabinose 1000000 nM, raw OD600 reference: median of DMSO wells 0.193, cell-free background 0.041
[11] = arabinose 10000000 nM, raw OD600 reference: median of DMSO wells 0.146, cell-free background 0.041
[12] = arabinose induction (level): High, raw OD600 reference: median of DMSO wells 0.331, cell-free background 0.041
[13] = arabinose induction (level): Low, raw OD600 reference: median of DMSO wells 0.417, cell-free background 0.041
[14] = arabinose induction (level): High, raw OD600 reference: median of DMSO wells […], cell-free background 0.041
[15] = arabinose induction (level): Low, raw OD600 reference: median of DMSO wells 0.227, cell-free background 0.041
[16] = arabinose 100 nM, raw OD600 reference: median of DMSO wells 0.413, cell-free background 0.052
[17] = arabinose 10000000 nM, raw OD600 reference: median of DMSO wells […], cell-free background 0.052

Row | Compound | growth [1] | growth [2, 7] | growth [2, 8] | growth [2, 9] | growth [2, 10] | growth [2, 11] | growth [3, 12] | growth [3, 13] | growth [4, 14] | growth [4, 15] | growth [5] | growth [6, 16] | growth [6, 17]
1 | CC(=O)Nc1c(I)c(NC(C)=O)c(I)c(C(=O)O)c1I [Diatrizoic acid dihydrate] | 0.234 ± 0.0051 | 0.285 ± 0.0023 | 0.255 ± 0.0056 | 0.191 ± 0.017 | 0.213 ± 0.0043 | 0.131 ± 0.01 | 0.297 ± 0.043 | 0.326 ± 0.053 | 0.197 ± 0.013 | 0.235 ± 0.023 | 0.537 ± 0.08 | 0.424 ± 0.011 | 0.348 ± 0.0074
2 | CC(C)(C)NC[C@H](O)c1ccc(O)c(CO)c1 [Levalbuterol hydrochloride] | 0.235 ± 0.005 | 0.305 ± 0.011 | 0.273 ± 0.0041 | 0.197 ± 0.0075 | 0.214 ± 0.023 | 0.141 ± 0.0037 | 0.242 ± 0.05 | 0.32 ± 0.084 | 0.168 ± 0.033 | 0.179 ± 0.088 | 0.608 ± 0.014 | 0.4232 ± 0.00093 | 0.318 ± 0.01
3 | CCN(CC)CC(=O)Nc1c(C)cccc1C [Lidocaine hydrochloride] | 0.238 ± 0.0076 | 0.256 ± 0.062 | 0.273 ± 0.017 | 0.194 ± 0.01 | 0.183 ± 0.0033 | 0.146 ± 0.0067 | 0.267 ± 0.048 | 0.403 ± 0.057 | 0.204 ± 0.0083 | 0.235 ± 0.048 | 0.586 ± 0.028 | 0.41 ± 0.0091 | 0.345 ± 0.019
4 | CCCC(=O)Nc1ncnc2c1ncn2[C@@H]1O[C@@H]2COP(=O)(O)O[C@H]2[C@H]1OC(=O)CCC [Bucladesine sodium salt] | 0.25 ± 0.0053 | 0.31 ± 0.019 | 0.275 ± 0.0043 | 0.206 ± 0.015 | 0.189 ± 0.0065 | 0.138 ± 0.012 | 0.355 ± 0.06 | 0.47 ± 0.008 | 0.2 ± 0.016 | 0.218 ± 0.014 | 0.565 ± 0.093 | 0.405 ± 0.011 | 0.362 ± 0.013
5 | Cc1noc(NS(=O)(=O)c2ccc(N)cc2)c1C [Sulfisoxazole] | 0.248 ± 0.0068 | 0.274 ± 0.021 | 0.203 ± 0.0055 | 0.213 ± 0.042 | 0.12 ± 0.0019 | 0.149 ± 0.0027 | 0.308 ± 0.035 | 0.386 ± 0.073 | 0.19 ± 0.0067 | 0.205 ± 0.022 | 0.588 ± 0.015 | 0.424 ± 0.012 | 0.313 ± 0.019
6 | O=C1NCCN1CCN1CCC(c2cn(-c3ccc(F)cc3)c3ccc(Cl)cc23)CC1 [Sertindole] | 0.0429 ± 0.0029 | 0.04057 ± 0.00035 | 0.04073 ± 0.00025 | 0.0409 ± 0.0004 | 0.04 ± 0.0001 | 0.0443 ± 0.0027 | 0.0531 ± 0.0039 | 0.0504 ± 0.003 | 0.102 ± 0.09 | 0.0562 ± 0.012 | 0.0474 ± 0.001 | 0.167 ± 0.2 | 0.0524 ± 0.00098
7 | C[C@]12CC[C@@H]3c4ccc(O)cc4C[C@@H](CCCCCCCCC[S+]([O-])CCCC(F)(F)C(F)(F)F)[C@H]3[C@@H]1CC[C@@H]2O (stereo partly drawn) [Fulvestrant] | 0.265 ± 0.015 | 0.296 ± 0.016 | 0.27 ± 0.009 | 0.195 ± 0.017 | 0.179 ± 0.012 | 0.137 ± 0.005 | 0.379 ± 0.022 | 0.415 ± 0.041 | 0.212 ± 0.0092 | 0.258 ± 0.091 | 0.439 ± 0.024 | 0.413 ± 0.03 | 0.355 ± 0.028
8 | COC1=CC(=O)C[C@@H](C)[C@]12Oc1c(Cl)c(OC)cc(OC)c1C2=O [Griseofulvin] | 0.223 ± 0.0068 | 0.2842 ± 0.002 | 0.2487 ± 0.002 | 0.208 ± 0.021 | 0.0853 ± 0.0022 | 0.135 ± 0.006 | 0.241 ± 0.051 | 0.385 ± 0.11 | 0.174 ± 0.0029 | 0.233 ± 0.022 | 0.514 ± 0.041 | 0.416 ± 0.013 | 0.21 ± 0.032
9 | N=C(NCCCCCCNC(=N)NC(=N)Nc1ccc(Cl)cc1)NC(=N)Nc1ccc(Cl)cc1 [Chlorhexidine] | 0.04463 ± 0.00035 | 0.0435 ± 0.00051 | 0.0456 ± 0.003 | 0.0447 ± 0.0014 | 0.04363 ± 0.00015 | 0.0449 ± 0.0005 | 0.0592 ± 0.0021 | 0.0584 ± 0.0011 | 0.0506 ± 0.0011 | 0.0542 ± 0.0085 | 0.0486 ± 0.0014 | 0.04807 ± 5.8e-05 | 0.054 ± 0.0013
10 | CN1C2CCCC1CC(NC(=O)c1nn(C)c3ccccc13)C2 (stereo not drawn) [Granisetron] | 0.208 ± 0.0038 | 0.301 ± 0.026 | 0.2743 ± 0.0024 | 0.171 ± 0.0068 | 0.213 ± 0.014 | 0.126 ± 0.0041 | 0.28 ± 0.063 | 0.379 ± 0.08 | 0.202 ± 0.022 | 0.238 ± 0.015 | 0.549 ± 0.068 | 0.424 ± 0.0065 | 0.351 ± 0.0039
11 | CCOC1O[C@H]([C@@H](COCc2ccccc2)OCc2ccccc2)[C@H](OCc2ccccc2)[C@H]1O (stereo partly drawn) [Tribenoside] | 0.23 ± 0.005 | 0.29 ± 0.008 | 0.255 ± 0.015 | 0.148 ± 0.0075 | 0.0915 ± 0.0035 | 0.154 ± 0.0022 | 0.214 ± 0.023 | 0.199 ± 0.015 | 0.155 ± 0.0039 | 0.155 ± 0.016 | 0.374 ± 0.015 | 0.378 ± 0.0058 | 0.0944 ± 0.017
12 | Cc1[nH]cnc1CN1CCc2c(c3ccccc3n2C)C1=O [Alosetron hydrochloride] | 0.197 ± 0.0093 | 0.26 ± 0.0044 | 0.233 ± 0.014 | 0.225 ± 0.0049 | 0.178 ± 0.008 | 0.1498 ± 0.001 | 0.287 ± 0.076 | 0.263 ± 0.027 | 0.196 ± 0.017 | 0.262 ± 0.041 | 0.563 ± 0.075 | 0.387 ± 0.012 | 0.289 ± 0.0097
13 | CN(C)[C@@H]1C(=O)C(C(=O)NCNCCCC[C@H](N)C(=O)O)=C(O)[C@@]2(O)C(=O)C3=C(O)c4c(O)cccc4[C@@](C)(O)[C@H]3C[C@@H]12 [Lymecycline] | 0.178 ± 0.0022 | 0.221 ± 0.0059 | 0.18 ± 0.011 | 0.204 ± 0.016 | 0.0804 ± 0.0073 | 0.101 ± 0.0033 | 0.12 ± 0.0094 | 0.159 ± 0.0077 | 0.0866 ± 0.01 | 0.152 ± 0.0064 | 0.329 ± 0.017 | 0.312 ± 0.031 | 0.0693 ± 0.0019
14 | Cc1c(C)c2c(c(C)c1O)CCC(C)(C(=O)O)O2 (stereo not drawn) [Trolox] | 0.247 ± 0.0084 | 0.295 ± 0.0077 | 0.255 ± 0.0029 | 0.209 ± 0.031 | 0.1784 ± 0.0016 | 0.143 ± 0.0045 | 0.272 ± 0.097 | 0.32 ± 0.15 | 0.242 ± 0.0084 | 0.222 ± 0.021 | 0.579 ± 0.053 | 0.405 ± 0.0096 | 0.316 ± 0.024
15 | C[C@H](CCC(=O)O)[C@H]1CC[C@H]2[C@@H]3CC[C@@H]4C[C@H](O)CC[C@]4(C)[C@H]3CC[C@]12C [Lithocholic acid] | 0.255 ± 0.011 | 0.312 ± 0.011 | 0.266 ± 0.0075 | 0.207 ± 0.012 | 0.169 ± 0.0078 | 0.173 ± 0.0071 | 0.462 ± 0.008 | 0.404 ± 0.022 | 0.214 ± 0.011 | 0.229 ± 0.021 | 0.386 ± 0.047 | 0.325 ± 0.037 | 0.3 ± 0.017
16 | C=CCOC(Cn1ccnc1)c1ccc(Cl)cc1Cl (stereo not drawn) [Enilconazole] | 0.0491 ± 0.0028 | 0.0495 ± 0.0068 | 0.0424 ± 0.00087 | 0.0459 ± 0.0018 | 0.043 ± 0.0011 | 0.0488 ± 0.0025 | 0.0691 ± 0.01 | 0.0619 ± 0.0052 | 0.0767 ± 0.0029 | 0.0764 ± 0.0069 | 0.11 ± 0.01 | 0.193 ± 0.0082 | 0.0627 ± 0.0022
